The supplement of paper PMC11732987, “Enantioselective OTUD7B fragment discovery through chemoproteomics screening and high-throughput optimisation” (Communications Chemistry, 2025)

What was measured:
Test in all cases: log2 ratio of Biotin-Ahx-Ub-VS probe labelling (fragment/DMSO); higher = less target engagement (more negative = stronger competition), active = hit call of the paper (q ≤ 0.05, log2 ratio ≤ -1)
Conditions in all cases: compound concentration: 200 uM; treatment time: 3 h
[1] = molecular target: USP9X (UniProt Q93008)
In short: (§1)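 Using Biotin-Ahx-Ub-VS at 0.5 µM final for 1 h, DUBs were labelled in HEK293T lysate (495 µg per sample) that had first been treated in triplicate with fragment at 200 µM or vehicle for 3 h. NeutrAvidin enrichment, LysC and trypsin digestion and diaPASEF LC-MS/MS followed. Spectronaut label-free quantities were global-median-normalised. Values are average log2 fragment/vehicle ratios by unpaired t-test, using proteins with ≥2 unique peptides.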

[2] = molecular target: UniProt O00487
In short: as §1

[3] = molecular target: UniProt O00507
In short: as §1

[4] = molecular target: UniProt P51784
In short: as §1

[5] = molecular target: T1, UniProt Q5T2D3
T1 sequence (whole entry): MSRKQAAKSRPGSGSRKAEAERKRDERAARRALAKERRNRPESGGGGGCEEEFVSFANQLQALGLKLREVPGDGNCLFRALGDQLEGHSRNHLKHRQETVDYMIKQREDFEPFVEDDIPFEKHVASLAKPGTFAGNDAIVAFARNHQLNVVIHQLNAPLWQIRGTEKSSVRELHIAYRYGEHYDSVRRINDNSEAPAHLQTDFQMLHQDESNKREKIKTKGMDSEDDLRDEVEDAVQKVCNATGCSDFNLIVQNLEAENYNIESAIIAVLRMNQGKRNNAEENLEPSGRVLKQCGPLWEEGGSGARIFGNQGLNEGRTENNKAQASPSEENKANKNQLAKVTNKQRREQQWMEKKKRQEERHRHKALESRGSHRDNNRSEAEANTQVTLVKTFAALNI
In short: as §1

[6] = molecular target: T2, UniProt Q8TE49
T2 sequence (whole entry): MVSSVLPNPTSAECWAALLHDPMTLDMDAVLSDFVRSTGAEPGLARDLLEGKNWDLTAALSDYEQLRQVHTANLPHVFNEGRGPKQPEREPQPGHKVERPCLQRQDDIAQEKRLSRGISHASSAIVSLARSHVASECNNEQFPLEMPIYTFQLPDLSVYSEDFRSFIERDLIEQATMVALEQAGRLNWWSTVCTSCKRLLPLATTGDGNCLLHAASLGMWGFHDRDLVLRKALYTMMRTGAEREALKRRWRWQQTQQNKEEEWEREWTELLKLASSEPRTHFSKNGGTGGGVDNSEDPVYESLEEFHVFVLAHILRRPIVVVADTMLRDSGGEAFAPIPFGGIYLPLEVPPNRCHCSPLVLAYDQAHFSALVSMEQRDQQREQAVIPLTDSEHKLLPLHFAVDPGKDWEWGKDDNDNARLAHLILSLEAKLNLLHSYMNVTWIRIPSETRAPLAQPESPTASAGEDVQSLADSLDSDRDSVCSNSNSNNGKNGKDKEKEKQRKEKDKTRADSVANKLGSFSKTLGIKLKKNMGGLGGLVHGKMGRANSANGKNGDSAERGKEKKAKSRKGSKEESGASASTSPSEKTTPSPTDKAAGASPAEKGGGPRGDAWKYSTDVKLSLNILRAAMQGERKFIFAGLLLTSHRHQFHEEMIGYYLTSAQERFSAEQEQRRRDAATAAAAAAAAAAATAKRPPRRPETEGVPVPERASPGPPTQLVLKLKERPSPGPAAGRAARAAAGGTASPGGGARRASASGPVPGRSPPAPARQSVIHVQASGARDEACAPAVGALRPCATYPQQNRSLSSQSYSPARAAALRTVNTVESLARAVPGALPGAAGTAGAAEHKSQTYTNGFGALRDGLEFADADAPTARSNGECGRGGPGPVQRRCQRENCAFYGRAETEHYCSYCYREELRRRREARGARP
In short: as §1

[7] = molecular target: T3, UniProt Q9P2H5
T3 sequence (whole entry): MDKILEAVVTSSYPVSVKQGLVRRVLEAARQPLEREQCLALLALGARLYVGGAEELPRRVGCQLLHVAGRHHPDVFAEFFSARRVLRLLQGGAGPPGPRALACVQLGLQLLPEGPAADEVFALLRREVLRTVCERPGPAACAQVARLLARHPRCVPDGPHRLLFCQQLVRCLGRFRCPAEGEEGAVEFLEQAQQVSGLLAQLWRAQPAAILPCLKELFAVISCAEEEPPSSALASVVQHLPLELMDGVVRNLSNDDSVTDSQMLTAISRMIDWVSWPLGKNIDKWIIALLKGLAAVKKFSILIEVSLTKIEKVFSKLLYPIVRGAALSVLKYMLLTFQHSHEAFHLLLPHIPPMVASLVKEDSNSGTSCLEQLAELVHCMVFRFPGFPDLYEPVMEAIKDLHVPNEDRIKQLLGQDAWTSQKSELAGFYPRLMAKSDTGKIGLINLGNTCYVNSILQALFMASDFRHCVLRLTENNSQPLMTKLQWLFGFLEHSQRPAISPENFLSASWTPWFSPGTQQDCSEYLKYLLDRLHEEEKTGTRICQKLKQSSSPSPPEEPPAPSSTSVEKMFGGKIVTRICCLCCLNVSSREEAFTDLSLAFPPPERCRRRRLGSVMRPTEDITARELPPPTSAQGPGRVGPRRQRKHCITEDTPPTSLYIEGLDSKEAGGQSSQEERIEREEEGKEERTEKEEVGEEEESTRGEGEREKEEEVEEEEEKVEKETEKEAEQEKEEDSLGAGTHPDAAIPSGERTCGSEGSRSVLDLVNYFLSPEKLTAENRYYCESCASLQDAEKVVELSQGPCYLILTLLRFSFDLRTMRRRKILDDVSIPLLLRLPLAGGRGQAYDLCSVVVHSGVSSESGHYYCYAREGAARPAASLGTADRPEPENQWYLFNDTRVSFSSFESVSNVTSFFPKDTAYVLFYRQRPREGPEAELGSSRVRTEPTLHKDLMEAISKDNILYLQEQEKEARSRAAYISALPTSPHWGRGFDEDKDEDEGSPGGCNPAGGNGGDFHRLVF
In short: as §1

[8] = molecular target: T4, UniProt Q9UGI0
T4 sequence (whole entry): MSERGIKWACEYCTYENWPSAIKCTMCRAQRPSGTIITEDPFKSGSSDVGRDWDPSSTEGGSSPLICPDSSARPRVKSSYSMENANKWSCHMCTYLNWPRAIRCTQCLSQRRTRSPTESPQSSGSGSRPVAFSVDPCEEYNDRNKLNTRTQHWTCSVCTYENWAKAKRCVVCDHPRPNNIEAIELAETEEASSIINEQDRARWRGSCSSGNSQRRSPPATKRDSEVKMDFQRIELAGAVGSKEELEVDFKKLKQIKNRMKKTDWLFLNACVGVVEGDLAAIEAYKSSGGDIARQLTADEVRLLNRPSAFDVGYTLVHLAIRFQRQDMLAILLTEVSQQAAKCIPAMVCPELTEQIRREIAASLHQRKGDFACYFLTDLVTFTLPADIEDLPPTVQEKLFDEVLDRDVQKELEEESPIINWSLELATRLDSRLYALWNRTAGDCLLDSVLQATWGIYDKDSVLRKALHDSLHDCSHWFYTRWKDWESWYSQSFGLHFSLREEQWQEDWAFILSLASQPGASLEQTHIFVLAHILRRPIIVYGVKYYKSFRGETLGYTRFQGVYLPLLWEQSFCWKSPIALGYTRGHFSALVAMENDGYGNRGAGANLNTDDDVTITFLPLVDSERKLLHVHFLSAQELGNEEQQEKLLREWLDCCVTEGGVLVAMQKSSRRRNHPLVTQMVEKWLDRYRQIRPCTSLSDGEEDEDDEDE
In short: as §1

[9] = molecular target: T5, YOD1 (UniProt Q5VVQ6)
T5 sequence (whole entry): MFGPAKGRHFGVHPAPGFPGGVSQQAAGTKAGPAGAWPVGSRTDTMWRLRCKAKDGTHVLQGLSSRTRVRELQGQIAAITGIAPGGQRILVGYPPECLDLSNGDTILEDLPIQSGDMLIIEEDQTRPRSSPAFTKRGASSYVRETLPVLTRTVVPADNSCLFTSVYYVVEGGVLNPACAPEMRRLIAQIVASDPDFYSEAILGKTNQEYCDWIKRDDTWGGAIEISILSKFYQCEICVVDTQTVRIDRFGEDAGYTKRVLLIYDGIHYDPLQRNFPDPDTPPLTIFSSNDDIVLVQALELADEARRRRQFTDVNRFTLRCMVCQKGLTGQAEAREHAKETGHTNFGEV
In short: as §1

Measured: log2 ratio of Biotin-Ahx-Ub-VS probe labelling

Sequence of UniProt O00507 (O00507 whole entry): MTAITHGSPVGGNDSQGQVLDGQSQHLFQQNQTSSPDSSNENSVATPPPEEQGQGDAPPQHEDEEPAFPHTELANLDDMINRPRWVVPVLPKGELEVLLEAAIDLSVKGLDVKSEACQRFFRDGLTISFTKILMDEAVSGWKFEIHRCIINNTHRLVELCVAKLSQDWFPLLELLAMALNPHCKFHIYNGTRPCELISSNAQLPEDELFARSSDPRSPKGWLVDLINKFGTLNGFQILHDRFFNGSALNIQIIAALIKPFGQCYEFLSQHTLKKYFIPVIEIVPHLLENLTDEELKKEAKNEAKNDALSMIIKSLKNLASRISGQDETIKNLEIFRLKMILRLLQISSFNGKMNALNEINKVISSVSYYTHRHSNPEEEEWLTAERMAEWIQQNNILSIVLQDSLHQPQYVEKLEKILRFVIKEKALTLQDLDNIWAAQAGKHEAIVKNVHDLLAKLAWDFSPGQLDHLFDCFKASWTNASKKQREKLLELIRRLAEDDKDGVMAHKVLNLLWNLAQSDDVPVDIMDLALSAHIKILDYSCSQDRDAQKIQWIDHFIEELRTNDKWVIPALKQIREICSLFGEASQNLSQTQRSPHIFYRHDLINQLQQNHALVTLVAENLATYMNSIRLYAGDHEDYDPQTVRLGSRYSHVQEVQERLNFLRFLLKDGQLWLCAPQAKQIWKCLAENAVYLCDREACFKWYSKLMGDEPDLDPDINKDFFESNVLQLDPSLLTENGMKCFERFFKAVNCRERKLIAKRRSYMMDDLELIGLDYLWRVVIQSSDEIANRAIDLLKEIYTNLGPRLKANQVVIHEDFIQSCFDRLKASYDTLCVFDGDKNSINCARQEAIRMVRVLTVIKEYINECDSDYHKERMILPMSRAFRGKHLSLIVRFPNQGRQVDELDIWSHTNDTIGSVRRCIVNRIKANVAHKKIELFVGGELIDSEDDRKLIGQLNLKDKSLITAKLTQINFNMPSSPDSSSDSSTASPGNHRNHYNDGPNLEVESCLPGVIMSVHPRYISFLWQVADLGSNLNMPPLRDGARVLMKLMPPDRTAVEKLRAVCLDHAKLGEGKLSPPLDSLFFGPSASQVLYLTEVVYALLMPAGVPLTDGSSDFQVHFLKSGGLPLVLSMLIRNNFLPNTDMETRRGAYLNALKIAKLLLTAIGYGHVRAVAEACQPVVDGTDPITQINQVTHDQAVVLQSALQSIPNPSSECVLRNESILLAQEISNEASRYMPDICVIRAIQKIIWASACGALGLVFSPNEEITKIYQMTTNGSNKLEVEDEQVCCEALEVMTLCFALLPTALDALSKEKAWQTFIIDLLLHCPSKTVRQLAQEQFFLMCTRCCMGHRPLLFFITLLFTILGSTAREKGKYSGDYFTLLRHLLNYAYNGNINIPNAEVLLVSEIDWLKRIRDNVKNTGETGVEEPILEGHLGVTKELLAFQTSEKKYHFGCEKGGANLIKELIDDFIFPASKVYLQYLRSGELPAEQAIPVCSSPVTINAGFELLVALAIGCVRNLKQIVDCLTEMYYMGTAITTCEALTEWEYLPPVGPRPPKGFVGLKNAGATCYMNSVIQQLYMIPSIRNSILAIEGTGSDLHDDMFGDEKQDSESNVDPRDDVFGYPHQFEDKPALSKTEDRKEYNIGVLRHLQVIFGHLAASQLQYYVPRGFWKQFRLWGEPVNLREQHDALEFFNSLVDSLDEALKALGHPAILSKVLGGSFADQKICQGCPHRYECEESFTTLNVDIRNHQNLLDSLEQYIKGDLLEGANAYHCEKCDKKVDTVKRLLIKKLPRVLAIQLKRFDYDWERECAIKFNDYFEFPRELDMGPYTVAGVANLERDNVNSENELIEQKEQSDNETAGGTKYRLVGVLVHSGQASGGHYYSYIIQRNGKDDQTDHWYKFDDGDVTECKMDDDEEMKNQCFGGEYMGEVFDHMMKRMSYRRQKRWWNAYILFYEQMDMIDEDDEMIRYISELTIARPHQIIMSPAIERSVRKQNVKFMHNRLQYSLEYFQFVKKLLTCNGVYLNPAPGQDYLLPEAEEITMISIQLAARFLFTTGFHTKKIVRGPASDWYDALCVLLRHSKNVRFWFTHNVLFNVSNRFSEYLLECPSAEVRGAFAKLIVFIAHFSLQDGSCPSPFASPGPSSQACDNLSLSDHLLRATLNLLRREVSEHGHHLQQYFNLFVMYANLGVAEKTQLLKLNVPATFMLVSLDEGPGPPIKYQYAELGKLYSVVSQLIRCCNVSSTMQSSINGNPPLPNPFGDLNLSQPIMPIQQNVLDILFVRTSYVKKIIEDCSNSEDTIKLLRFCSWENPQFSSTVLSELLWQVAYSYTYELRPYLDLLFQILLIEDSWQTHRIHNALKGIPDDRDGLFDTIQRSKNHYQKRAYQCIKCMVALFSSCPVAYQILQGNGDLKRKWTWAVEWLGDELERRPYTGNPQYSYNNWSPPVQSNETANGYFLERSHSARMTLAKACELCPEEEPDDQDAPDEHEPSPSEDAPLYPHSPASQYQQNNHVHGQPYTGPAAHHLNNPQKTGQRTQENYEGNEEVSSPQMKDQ
Sequence of USP9X (Q93008 whole entry, the tested form may be a part): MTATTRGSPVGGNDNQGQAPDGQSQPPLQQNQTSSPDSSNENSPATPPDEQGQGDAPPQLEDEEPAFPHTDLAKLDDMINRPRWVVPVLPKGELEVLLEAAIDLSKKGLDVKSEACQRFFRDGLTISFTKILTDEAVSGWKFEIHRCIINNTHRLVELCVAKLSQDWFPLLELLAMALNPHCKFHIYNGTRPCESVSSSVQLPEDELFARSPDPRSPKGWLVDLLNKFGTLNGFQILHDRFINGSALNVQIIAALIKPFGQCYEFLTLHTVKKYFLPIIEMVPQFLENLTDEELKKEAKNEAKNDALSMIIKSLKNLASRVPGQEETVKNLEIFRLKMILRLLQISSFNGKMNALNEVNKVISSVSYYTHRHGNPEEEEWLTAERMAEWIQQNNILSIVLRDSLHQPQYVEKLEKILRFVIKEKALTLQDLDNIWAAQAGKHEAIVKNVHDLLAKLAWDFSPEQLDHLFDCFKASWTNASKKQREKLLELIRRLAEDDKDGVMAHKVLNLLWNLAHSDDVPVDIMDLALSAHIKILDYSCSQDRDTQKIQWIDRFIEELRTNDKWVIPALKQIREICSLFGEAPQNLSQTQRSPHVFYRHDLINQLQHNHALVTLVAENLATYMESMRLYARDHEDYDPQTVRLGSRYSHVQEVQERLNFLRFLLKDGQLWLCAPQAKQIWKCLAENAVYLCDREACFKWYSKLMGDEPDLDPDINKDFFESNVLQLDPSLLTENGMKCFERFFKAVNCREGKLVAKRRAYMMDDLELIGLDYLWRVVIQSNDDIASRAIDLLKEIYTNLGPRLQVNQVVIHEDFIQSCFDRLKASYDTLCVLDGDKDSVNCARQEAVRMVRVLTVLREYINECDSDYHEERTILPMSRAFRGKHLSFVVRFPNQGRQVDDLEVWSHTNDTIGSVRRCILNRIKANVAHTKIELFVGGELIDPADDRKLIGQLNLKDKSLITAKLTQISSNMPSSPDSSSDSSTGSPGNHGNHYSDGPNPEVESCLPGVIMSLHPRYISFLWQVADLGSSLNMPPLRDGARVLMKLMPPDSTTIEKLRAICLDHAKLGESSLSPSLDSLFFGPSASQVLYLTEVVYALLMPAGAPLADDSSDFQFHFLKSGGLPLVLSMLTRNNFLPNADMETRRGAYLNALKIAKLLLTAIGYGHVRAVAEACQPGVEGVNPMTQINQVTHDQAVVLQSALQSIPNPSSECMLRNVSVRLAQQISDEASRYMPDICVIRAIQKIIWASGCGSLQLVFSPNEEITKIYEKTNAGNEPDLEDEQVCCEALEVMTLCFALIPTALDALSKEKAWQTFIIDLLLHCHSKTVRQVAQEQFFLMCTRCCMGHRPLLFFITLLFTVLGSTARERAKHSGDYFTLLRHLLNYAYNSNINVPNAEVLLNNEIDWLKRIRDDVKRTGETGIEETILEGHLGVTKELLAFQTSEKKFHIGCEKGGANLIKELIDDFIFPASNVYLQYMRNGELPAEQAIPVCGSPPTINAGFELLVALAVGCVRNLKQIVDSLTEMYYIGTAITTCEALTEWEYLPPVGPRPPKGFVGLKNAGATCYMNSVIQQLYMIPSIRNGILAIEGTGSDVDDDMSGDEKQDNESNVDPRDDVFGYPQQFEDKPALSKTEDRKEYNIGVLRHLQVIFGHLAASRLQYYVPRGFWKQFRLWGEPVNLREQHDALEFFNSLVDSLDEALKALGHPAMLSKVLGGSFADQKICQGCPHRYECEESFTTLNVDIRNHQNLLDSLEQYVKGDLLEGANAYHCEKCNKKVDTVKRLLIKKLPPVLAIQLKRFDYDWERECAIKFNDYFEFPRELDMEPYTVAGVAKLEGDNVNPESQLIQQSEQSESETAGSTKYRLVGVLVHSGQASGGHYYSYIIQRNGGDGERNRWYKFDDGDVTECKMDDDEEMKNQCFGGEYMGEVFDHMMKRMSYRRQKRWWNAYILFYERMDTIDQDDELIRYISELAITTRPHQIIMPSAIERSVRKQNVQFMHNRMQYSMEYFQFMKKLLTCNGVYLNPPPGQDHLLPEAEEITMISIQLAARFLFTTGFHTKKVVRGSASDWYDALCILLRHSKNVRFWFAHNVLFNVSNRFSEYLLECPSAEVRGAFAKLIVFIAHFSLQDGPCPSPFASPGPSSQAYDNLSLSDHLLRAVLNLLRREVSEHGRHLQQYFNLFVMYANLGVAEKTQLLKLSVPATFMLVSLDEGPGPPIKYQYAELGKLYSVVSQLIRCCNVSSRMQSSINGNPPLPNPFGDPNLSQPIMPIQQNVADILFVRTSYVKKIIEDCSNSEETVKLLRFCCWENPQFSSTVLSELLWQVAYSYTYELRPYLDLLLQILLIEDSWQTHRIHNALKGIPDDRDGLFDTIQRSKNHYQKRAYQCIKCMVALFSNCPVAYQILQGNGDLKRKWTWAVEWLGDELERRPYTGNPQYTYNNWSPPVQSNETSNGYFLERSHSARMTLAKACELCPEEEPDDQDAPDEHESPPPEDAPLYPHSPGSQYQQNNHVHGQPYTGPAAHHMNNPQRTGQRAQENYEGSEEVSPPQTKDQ

CNC(=O)C1CCN(C(=O)CCl)CC1
inactive: [1] -0.107 | [2] 0.144 | [3] -0.581 | [4] 0.091 | [5] 0.0899 | [6] -0.129 | [7] 0.179 | [8] 0.0343 | [9] -0.239
